Consider eleven compounds from paper PMC5540273 (PLoS ONE, 2017).

For orientation: Kd means the constant that tells how readily two partners part at equilibrium. Read a low Kd as a tighter complex.

Molecules are shown by their SMILES.

One experiment relates to T1, MEK2.
T1 construct: gene MAP2K2

Another experiment deals with T2, MINK.
T2 construct: gene MINK1
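Also: kd values determined as follow-up on hits from a single-replicate KINOMEscan panel screen.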

As to `Cn1c(=O)c(F)c(Nc2ccc(I)cc2F)c2c(=O)n(OC[C@H](O)CO)cnc21`, the Kd with MEK2 stood at 200 nM.

On to `COc1cc2nccc(Nc3cccc(Oc4ccccc4)c3)c2cc1OC.Cl` [GW284543], for which binding with MEK2 was characterised by a dissociation constant (Kd) of 270 nM.

For the compound `O=C(Nc1ccc2c(c1)OCO2)NC1CCN(c2ccnc(NCc3ccc(F)cc3)n2)CC1` [GSK1379859], the Kd in the experiment on MELK is greater than 10000 nM.

As to `Nc1nc(-c2ccccc2F)c(-c2ccnc3ccccc23)s1` [GW560459], in the experiment with MINK, the Kd is 1700 nM.

In the experiment with MINK, `COc1ccc(CNC(=O)NC2CCN(c3ccnc(Nc4ccc(F)cc4)n3)C2)cc1` (centres unmarked) [GSK1379706] displayed a Kd greater than 10000 nM.

On to `Cc1cccc(-c2nc(Nc3ccc4c(cnn4C)c3)c3ccccc3n2)n1` [GW876731], for which the Kd with MKNK1 was greater than 10000 nM.

With `Nc1n[nH]c2ncc(-c3ccccc3)cc12` [SB-517081], in the experiment on MKNK2, the affinity, expressed as Kd, was 260 nM. This lies in the sub-micromolar range.

As to `O=C(Nc1n[nH]c2nc(-c3ccccc3)c(Br)cc12)C1CC1` [SB-708998], the dissociation constant Kd with MST1R was greater than 10000 nM.

`COc1ccc(-c2cc3c(C)nc(N)nc3n([C@H]3CC[C@H](O)CC3)c2=O)cn1` returned a Kd in the experiment with MTOR of 4.8 nM. In other words, the single-digit nanomolar range.

The compound `COc1ccc(-c2cc3c(C)nc(N)nc3n([C@H]3CC[C@H](OCCO)CC3)c2=O)cn1` came in with a Kd in the experiment with MTOR of 3.3 nM.

As to `COc1cc2ncn(-c3cc(OCc4ccncc4)c(C(N)=O)s3)c2cc1OC` [GSK336313], the dissociation constant (Kd) with MUSK was greater than 10000 nM.
